Data published in the supplement of paper PMC6555819.

Tests used:
Test in all cases: PBM binding z-score (relative to random genomic background probes); higher = stronger binding; sequences stand for … in GC…GCGATTGACAGCGTAGAATGAAGG
[1] = test system: FXR:RXRa (NR concentration 270 nM, RXRa partner concentration 90 nM)
Procedure, shortened: (§1)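 Binding buffer was PBS pH 7.4 with 2% milk, 0.02% Triton X-100, 1 mM DTT, 0.2 mg/mL BSA and 0.4 mg/ml salmon testes DNA. In it, ligand-free nuclear receptor dimers were incubated 1 h on custom Agilent 4×180K protein-binding microarrays carrying double-stranded probes. Antibodies against each partner (one per run) detected binding, and z-scores were calculated against random background probes after regression normalization of scanned fluorescence.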

[2] = test system: LXRa:RXRa (NR concentration 270 nM, RXRa partner concentration 90 nM)
Procedure, shortened: as §1

[3] = test system: LXRa homodimer (NR concentration 270 nM)
Procedure, shortened: as §1

[4] = test system: LXRb:RXRa (NR concentration 270 nM, RXRa partner concentration 90 nM)
Procedure, shortened: as §1

[5] = test system: LXRb homodimer (NR concentration 270 nM)
Procedure, shortened: as §1

[6] = test system: PPARa:RXRa (NR concentration 270 nM, RXRa partner concentration 90 nM)
Procedure, shortened: as §1

[7] = test system: PPARg:RXRa (NR concentration 180 nM, RXRa partner concentration 90 nM)
Procedure, shortened: as §1

[8] = test system: PPARg:RXRa 270nM:90nM, anti-RXR (NR concentration 270 nM, RXRa partner concentration 90 nM)
Procedure, shortened: as §1

[9] = test system: PPARg:RXRa 30nM:10nM, anti-RXR (NR concentration 30 nM, RXRa partner concentration 10 nM)
Procedure, shortened: as §1

[10] = test system: PPARg:RXRa 90nM:30nM, anti-RXR (NR concentration 90 nM, RXRa partner concentration 30 nM)
Procedure, shortened: as §1

[11] = test system: PPARg:RXRa DBDmut IVT, anti-RXR (DBD mutation: RXRa K156A/R161A, NR concentration 270 nM, RXRa partner concentration 90 nM)
Procedure, shortened: as §1

[12] = test system: PPARg:RXRa IVT, anti-PPARg (NR concentration 270 nM, RXRa partner concentration 90 nM)
Procedure, shortened: as §1

[13] = test system: PPARg DBDmut:RXRa IVT, anti-PPARg (DBD mutation: PPARg1 K132A/R137A, NR concentration 270 nM, RXRa partner concentration 90 nM)
Procedure, shortened: as §1

[14] = test system: PPARg DBDmut IVT, anti-PPARg (DBD mutation: PPARg1 K132A/R137A, NR concentration 270 nM)
Procedure, shortened: as §1

[15] = test system: PPARg homodimer (NR concentration 180 nM)
Procedure, shortened: as §1

[16] = test system: PXR:RXRa (NR concentration 270 nM, RXRa partner concentration 90 nM)
Procedure, shortened: as §1

[17] = test system: PXR homodimer (NR concentration 270 nM)
Procedure, shortened: as §1

[18] = test system: RARa:RXR (NR concentration 270 nM, RXRa partner concentration 90 nM)
Procedure, shortened: as §1

[19] = test system: RARa homodimer (NR concentration 270 nM)
Procedure, shortened: as §1

[20] = test system: RARb:RXRa (NR concentration 270 nM, RXRa partner concentration 90 nM)
Procedure, shortened: as §1

Row | Sequence | PBM binding z-score [1] | PBM binding z-score [2] | PBM binding z-score [3] | PBM binding z-score [4] | PBM binding z-score [5] | PBM binding z-score [6] | PBM binding z-score [7] | PBM binding z-score [8] | PBM binding z-score [9] | PBM binding z-score [10] | PBM binding z-score [11] | PBM binding z-score [12] | PBM binding z-score [13] | PBM binding z-score [14] | PBM binding z-score [15] | PBM binding z-score [16] | PBM binding z-score [17] | PBM binding z-score [18] | PBM binding z-score [19] | PBM binding z-score [20]
1 | AGAATGAGGTTACCAAAGATCTGGGAAACGCTTG | 1.57 | 2.23 | -0.414 | 1.23 | -0.401 | 3.4 | 2.74 | 2.37 | 0.756 | 1.91 | 3.41 | 3.25 | 0.193 | 0.0654 | 0.163 | 0.907 | -0.203 | 1.77 | -0.536 | 1.98
2 | GCTGCTAGGTCAACTGATGGTCAGCGAAAGCTCG | 4.13 | 3.2 | 0.141 | 2.07 | -0.112 | 3.84 | 2.73 | 3.35 | 0.723 | 2.31 | 4.56 | 4.1 | 0.329 | -0.0247 | 1.64 | 1.7 | -0.425 | 2.98 | 0.244 | 4.37
3 | GATACAGGGTCATGGCCAGAGTACGCGTATTGAT | 6.5 | 4.72 | -0.00415 | 3.79 | -0.283 | 5.65 | 6.02 | 6.38 | 2.73 | 4.67 | 3.28 | 4.13 | 0.893 | -0.182 | 1.88 | 4.2 | -0.295 | 5.43 | 0.00513 | 4.31
4 | AGAACGAGGACAATGAGTTGATAGCACGGGTGGC | -0.125 | -0.562 | -0.33 | -0.706 | -0.434 | -0.365 | 1.06 | -0.0649 | -0.0875 | -0.147 | 1.03 | 0.378 | -0.192 | -0.367 | 0.00958 | 0.277 | 1.99 | -0.176 | 0.102 | 0.775
5 | GCTAGCAGGCCATTTTGGTCACTCAATGACGGGC | -0.64 | -0.754 | -1.03 | -0.967 | -0.971 | -0.67 | 0.24 | -0.925 | -0.857 | -0.861 | 0.582 | -0.122 | -1.08 | -1.4 | -1.14 | -0.775 | -0.836 | -0.995 | -1.3 | 0.0531
6 | GCTCGTTGGTCAGTAAAAGGTCACACACCGGTCG | 3.94 | 4.86 | 5.11 | 4.22 | 1.19 | 4.89 | 3.34 | 4.93 | 2.81 | 4.52 | 0.994 | 2.63 | 0.257 | 0.405 | 4.91 | 5.35 | 1.21 | 6.7 | 2.93 | 4.48
7 | AATACAGGGTCATCGTAGGCCAGAGTCCGCACAG | 7.16 | 6.35 | 2.6 | 4.52 | 1.21 | 5.96 | 6.83 | 5.83 | 2.39 | 4.51 | 2.98 | 4.32 | 0.922 | 0.82 | 2.39 | 4.96 | 0.483 | 4.93 | 0.764 | 4.45
